# This is one part of a sample in which hits are shown more often than they occur.
# nsP2pro primary: Primary qHTS for inhibitors of NSP2Pro chikungunya virus (CHIKV); 31,000 compounds, 1.1% hits; AID 1964107, 2024; Potency, µM (titrated, usually from 24.9 µM), for the others: top-dose activity change, negative = inhibition, usual class: inhibitors; FRET peptide cleavage, nsP2pro, fluorescence 1 h; also: nearly all actives have a fitted effect of over 60% in size
#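 FRET cleavage of 2.5 uM peptide 2 by 150 nM CHIKV protease domain at pH 8.0 (Tris, Tween 20). Compounds at 7 concentrations (up to 25 uM) preincubated 15 min. Fluorescence read after 1 h at room temperature.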
# CHIKV nsP2 cell: Secondary cell base assay for inhibitors of NSP2Pro Chikungunya virus (CHIKV); cell-based CHIKV nsP2 protease reporter assay; 450 compounds, 10% hits; shares compounds with nsP2pro primary; AID 1964100, 2024; Potency, µM (doses to about 51.1 µM), for inactives: at the top dose activity change, negative = inhibition, most hits filed as inhibitors; also: nearly all actives have a fitted effect of over 70% in size
# NSP2 full ctr: Selectivity profile for inhibitors of NSP2Pro chikungunya virus (CHIKV): Full length NSP2 enzyme counterscreen (CHIKV-NSP2); shares compounds with nsP2pro primary; Full-length CHIKV NSP2 protease enzymatic counterscreen; Potency, µM (series often up to 50.7 µM), inactives show top-dose activity change, negative = inhibition, actives largely listed as inhibitors; 410 compounds, 39% hits; AID 1964101, 2024; also: nearly all actives have a fitted effect of over 65% in size
# Furin counter: Selectivity profile for inhibitors of NSP2Pro chikungunya virus (CHIKV): Human furin counterscreen. 410 compounds, 6% hits. AID 1964102, 2024. Recombinant human furin enzymatic counterscreen, fluorogenic substrate. Potency, µM (series often up to 50.6 µM), without a hit: at the highest dose activity change, negative = inhibition, usual class: inhibitors. shares compounds with nsP2pro primary
# Target sequence (P09958 whole entry, looked up): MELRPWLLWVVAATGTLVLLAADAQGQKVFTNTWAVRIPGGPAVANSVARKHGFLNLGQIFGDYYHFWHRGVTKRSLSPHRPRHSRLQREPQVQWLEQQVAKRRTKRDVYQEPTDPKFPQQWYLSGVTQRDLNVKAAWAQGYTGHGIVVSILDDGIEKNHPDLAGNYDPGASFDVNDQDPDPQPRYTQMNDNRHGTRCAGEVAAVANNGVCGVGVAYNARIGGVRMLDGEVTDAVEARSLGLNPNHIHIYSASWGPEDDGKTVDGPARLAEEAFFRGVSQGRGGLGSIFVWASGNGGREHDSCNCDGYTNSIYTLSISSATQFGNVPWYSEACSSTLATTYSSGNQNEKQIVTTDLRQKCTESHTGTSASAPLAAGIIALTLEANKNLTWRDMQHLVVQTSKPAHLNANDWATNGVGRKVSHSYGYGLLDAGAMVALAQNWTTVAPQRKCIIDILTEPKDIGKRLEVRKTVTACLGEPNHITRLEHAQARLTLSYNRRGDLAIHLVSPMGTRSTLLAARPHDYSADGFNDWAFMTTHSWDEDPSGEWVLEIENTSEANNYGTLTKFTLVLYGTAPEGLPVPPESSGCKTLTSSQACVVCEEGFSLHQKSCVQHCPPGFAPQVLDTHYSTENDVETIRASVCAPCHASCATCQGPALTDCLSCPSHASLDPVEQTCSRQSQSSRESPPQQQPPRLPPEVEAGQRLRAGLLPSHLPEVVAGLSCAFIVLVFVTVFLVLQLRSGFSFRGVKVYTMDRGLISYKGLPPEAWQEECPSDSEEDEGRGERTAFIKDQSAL
# nsP2 NS23 pep: Selectivity profile for inhibitors of NSP2Pro chikungunya virus (CHIKV): Endogenous NS2/3 peptide Counterscreen; 410 compounds, 34% hits; shares compounds with nsP2pro primary; Potency, µM (series often up to 51 µM), without a hit: at the top dose activity change, negative = inhibition, actives largely listed as inhibitors; Purified CHIKV nsP2 protease, endogenous NS2/3 peptide cleavage; also: nearly all actives have a fitted effect of over 55% in size
# Papain counter: Selectivity profile for inhibitors of NSP2Pro chikungunya virus (CHIKV): Papain Counterscreen; purified papain protease activity, enzymatic inhibition; shares compounds with nsP2pro primary; 410 compounds, 5% hits; Potency, µM (series often up to 51 µM), without a hit: top-dose activity change, negative = inhibition, most hits filed as inhibitors
# nsP2pro conf qHTS: Confirmatory qHTS for inhibitors of NSP2Pro chikungunya virus (CHIKV). CHIKV nsP2 protease enzymatic activity, qHTS. AID 1964105, 2024. 410 compounds, 43% hits. Potency, µM (series often up to 25.5 µM), for inactives: top-dose activity change, negative = inhibition, usual class: inhibitors. shares compounds with nsP2pro primary; also: nearly all actives have a fitted effect of over 75% in size
# HCV NS3 counter: Selectivity profile for inhibitors of NSP2Pro chikungunya virus (CHIKV): NS34A-HCV Counterscreen | HCV NS3/4A protease biochemical counterscreen | 410 compounds, 20% hits | shares compounds with nsP2pro primary | Potency, µM (doses to about 50.9 µM), most hits filed as inhibitors; also: nearly all actives have a fitted effect of over 55% in size
# * = called active by the depositor; i = inactive; ? = inconclusive; [ ] = remark or other dose. Calls follow the shape of the full dose curve. % is scaled to controls: 0 for no effect and ±100 for the full control effect; potency is read from the fitted curve at half-maximal effect.
SMILES,nsP2pro primary,others
CC(=O)OC[C@H]1O[C@@H](n2cnc(N)nc2=O)[C@H](OC(C)=O)[C@@H]1OC(C)=O,3%,
CCOc1cc(S(=O)(=O)n2ccnc2C(C)C)ccc1Cl,8.9µM*,CHIKV nsP2 cell=-2%;NSP2 full ctr=16µM*;Furin counter=-5%;nsP2 NS23 pep=?;Papain counter=-6%;nsP2pro conf qHTS=?;HCV NS3 counter=9.2µM*
Cc1nc(-c2cccs2)cc([C@H]2CN3CC[C@H]2C[C@@H]3COC(=O)NC2CCCCC2)n1,6%,
Cc1cc(-c2ccc(/C=C3\SC(=Nc4ccc(Cl)c(C(=O)O)c4)NC3=O)o2)c([N+](=O)[O-])cc1C,-23%,
Cc1cc(C)nc(NC(=S)N2CCN(c3cccc4[nH]ccc34)CC2)c1,i,
CC1(C)[C@H]2C[C@H](C/C=C\CCCC(=O)O)[C@@H](NC(=O)c3csc4ccc(O)cc34)[C@@H]1C2,29%,
Cc1cncc(NC(=S)N2CCN(c3cccc(C(F)(F)F)c3)CC2)c1,0%,
COc1ccccc1-c1nc2ccccc2s1,i,
COc1ccccc1OC1(C(=O)O)CCN(c2ncnc(C)c2C)CC1,0%,
Cc1ccc(SCC(=O)Nc2cccc(-c3nc4cc(Cl)ccc4o3)c2C)cc1,-24%,
Cc1cc(C2=NOC(c3cc(Cl)cc(Cl)c3)(C(F)(F)F)C2)ccc1C(=O)NCC(=O)NCC(F)(F)F (stereo not drawn),6%,
COc1ccccc1NCc1cccn1-c1nnc(N2CCCCCC2)s1,-27%,
CCCC1CN(Cc2ccc(OC)cc2)[S+](=O)([O-])c2cnccc2O1 (stereo not drawn),5%,
FC(F)(F)c1ccccc1-c1nccc(NCc2ccc(-c3cccnc3)cc2)n1,2%,
CCn1c(-c2nc3cc(C(=O)N4CCC[C@@H](N)C4)cc(OC)c3n2C)cc2ccccc21,63%,
COc1cc(O)c(C(CC(=O)N2CCOCC2)c2ccc(C)cc2)c(OC)c1 (stereo not drawn),-17%,
CC(C)n1nc(-c2ccc(NC(=O)Nc3cccc(C(F)(F)F)c3)cc2)c2c(N)ncnc21,-4%,
CC(C)(C)c1ccnc(N[C@H]2CO[C@H]3[C@@H]2OC[C@@H]3NC(=O)c2ccco2)n1,-8%[39.2 µM],
COc1ccc(-c2cc([C@H]3CN4CC[C@H]3C[C@@H]4CNC(=O)NC3CCCCC3)n(C)n2)cc1,12%,
O=C(Nc1ccc(N2CCC(N3CCCCC3)CC2)c(C(=O)O)c1)c1ccccc1,11µM*,CHIKV nsP2 cell=-5%;NSP2 full ctr=2.9µM*;Furin counter=?;nsP2 NS23 pep=9.2µM*;Papain counter=-3%;nsP2pro conf qHTS=6.3µM*;HCV NS3 counter=1.8µM*
C=CCCC(=O)N1CCOc2c(O)cc(-c3nc4ccccc4s3)cc2C1,i,
C=C1C(=O)O[C@@H]2C3C(=C(C)[C@@H](O)[C@@H](OC(=O)/C(=C/C)COC(C)=O)[C@@H]12)C(=O)[C@H]1O[C@@]31C (stereo partly drawn),2.2µM*,CHIKV nsP2 cell=?;NSP2 full ctr=7.1µM*;Furin counter=-2%[17.3 µM];nsP2 NS23 pep=3.2µM*;Papain counter=-6%[17.2 µM];nsP2pro conf qHTS=2.2µM*;HCV NS3 counter=i
CC12CCC3C(CCC4CC(O)CCC43C)C1CCC2=O (stereo not drawn),-19%,
